The source of these data is PubChem BioAssay (Tox21).

Test [1] can be described thus: qHTS assay to identify aromatase inhibitors - cell viability counter screen (AID 743084).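 Also: cells stimulated with testosterone during compound exposure; nearly all actives have a fitted effect of over 55% in size.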 Also: potency is read from the fitted curve at half-maximal effect.
Test [2] addresses Aryl hydrocarbon receptor (Homo sapiens) (UniProt P35869). The experiment in a line: qHTS assay to identify small molecule that activate the aryl hydrocarbon receptor (AhR) signaling pathway (AID 743085). Also: nearly all actives have a fitted effect of over 15% in size. Also: potency is read from the fitted curve at half-maximal effect.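 As to activation: HG2L7.5c1 human HepG2 liver cells with stably integrated DRE-driven firefly reporter; series mostly up to about 70 µM.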 The gist of the method:
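Luminescence (ONE-Glo) from a dioxin-responsive-element luciferase reporter in HG2L7.5c1 HepG2 cells after 24 hr compound exposure at 37C; viability measured by CellTiter-Fluor fluorescence beforehand.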

Test [3] in a line: qHTS assay to identify small molecule that activate the aryl hydrocarbon receptor (AhR) signaling pathway - cell viability counter screen (AID 743086). Also: nearly all actives have a fitted effect of over 45% in size. Also: potency is read from the fitted curve at half-maximal effect. The gist of the method: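 HepG2-AhR-luc (HG2L7.5c1) cells, 4000/well, were preincubated 5 h at 37C, exposed to compound in qHTS format for 24 hr at 37C, then given CellTiter-Fluor for 30 min; viability was read as fluorescence in the reporter wells.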

Test [4] addresses Peroxisome proliferator-activated receptor gamma (Homo sapiens) (UniProt P37231). The experiment in a line: qHTS assay to identify small molecule agonists of the peroxisome proliferator-activated receptor gamma (PPARg) signaling pathway (AID 743094; active = well fitted activation curve with a large enough effect in the signal ratio in the repeat runs, not every such curve was filed as active; the % refers to the signal ratio). The gist of the method:
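Reporter activation was scored by fluorescence of cleaved LiveBLAzer B/G substrate (1 h, room temperature) in PPARg-bla HEK293H cells previously treated 17 h at 37C with DMSO-dissolved compounds.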

Test [5] shares this target. The experiment in a line: qHTS assay to identify small molecule antagonists of the peroxisome proliferator-activated receptor gamma (PPARg) signaling pathway (AID 743191; calls by dose curve; also: nearly all actives have a fitted effect of over 30% in size; also: potency is read from the fitted curve at half-maximal effect). In short, it runs like this:
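GeneBLAzer PPARg UAS-bla HEK293H cells carrying a UAS-driven beta-lactamase reporter were plated at 3000 cells/well, preincubated 5 h at 37C, then given compound for 17 h at 37C; LiveBLAzer B/G FRET substrate was read after 1 h at room temperature.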

A short description of test [6]: qHTS assay to identify small molecule antagonists of the peroxisome proliferator-activated receptor gamma (PPARg) signaling pathway - cell viability counter screen (AID 743194). Also: nearly all actives have a fitted effect of over 55% in size. Also: potency is read from the fitted curve at half-maximal effect. Particulars: Potency: co-treated with 50 nM rosiglitazone unless noted. In short, it runs like this: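 PPARg-UAS-bla HEK293H cells were plated, rested 5 h at 37 C, then treated with compounds plus rosiglitazone (50 nM final) for 17 h at 37 C; viability was then read by CellTiter-Glo luminescence after 30 min at room temperature.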

Test [7] is described as follows: qHTS assay for small molecule agonists of the antioxidant response element (ARE) signaling pathway (AID 743202; active = well fitted activation curve with a large enough effect in the signal ratio in the repeat runs, not every such curve was filed as active; the % refers to the signal ratio). In short, it runs like this: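 Following a 16 h, 37 C exposure of reporter HepG2 cells (ARE-driven beta-lactamase, 2,000 cells/well) to compounds, FRET substrate was applied for 2 h at room temperature and fluorescence intensity recorded.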
Test [8] is described as follows: qHTS assay for small molecule agonists of the antioxidant response element (ARE) signaling pathway - cell viability counter screen (AID 743203; calls by dose curve; also: nearly all actives have a fitted effect of over 55% in size; also: potency is read from the fitted curve at half-maximal effect). The gist of the method: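 Viability counter screen: stably transfected ARE-bla HepG2 line, 16 hrs compound exposure at 37C/5% CO2, ATP-based CellTiter-Glo luminescence measured in the reporter wells.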
Test [9] is described as follows: qHTS assay for small molecule activators of the heat shock response signaling pathway - cell viability counter screen (AID 743209). Also: nearly all actives have a fitted effect of over 50% in size. Also: potency is read from the fitted curve at half-maximal effect. The gist of the method:
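Viability of HSE-bla HeLa cells is measured with CellTiter-Glo in the wells already used for the reporter read. Compound exposure lasts 5 h at 37 C, and luminescence is read after 30 min at room temperature.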

The nature of test [10]: qHTS assay for small molecule activators of the heat shock response signaling pathway (AID 743210; active = well fitted activation curve with a large enough effect in the signal ratio in the repeat runs, with a control signal flat, not every such curve was filed as active; the % refers to the signal ratio; also: series mostly up to about 63 µM). In short, it runs like this: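 Heat shock element–beta-lactamase HeLa reporter cells; qHTS with compounds for 5 h at 37 C; detection by FRET substrate fluorescence after 2.5 h at RT.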

Each structure is given as a SMILES string. Inconclusive results are not listed. Active and inactive are the calls of the source. Unless noted, calls follow the shape of the dose curve; as a rule, active = well fitted curve in the direction sought with a large enough effect in the repeat runs; inconclusive = weak or mixed curves; inactive = no such curve, though single readings can be large; an effect the other way counts as inactive or inconclusive.

Aryl hydrocarbon receptor (Homo sapiens), sequence (P35869 whole entry, looked up): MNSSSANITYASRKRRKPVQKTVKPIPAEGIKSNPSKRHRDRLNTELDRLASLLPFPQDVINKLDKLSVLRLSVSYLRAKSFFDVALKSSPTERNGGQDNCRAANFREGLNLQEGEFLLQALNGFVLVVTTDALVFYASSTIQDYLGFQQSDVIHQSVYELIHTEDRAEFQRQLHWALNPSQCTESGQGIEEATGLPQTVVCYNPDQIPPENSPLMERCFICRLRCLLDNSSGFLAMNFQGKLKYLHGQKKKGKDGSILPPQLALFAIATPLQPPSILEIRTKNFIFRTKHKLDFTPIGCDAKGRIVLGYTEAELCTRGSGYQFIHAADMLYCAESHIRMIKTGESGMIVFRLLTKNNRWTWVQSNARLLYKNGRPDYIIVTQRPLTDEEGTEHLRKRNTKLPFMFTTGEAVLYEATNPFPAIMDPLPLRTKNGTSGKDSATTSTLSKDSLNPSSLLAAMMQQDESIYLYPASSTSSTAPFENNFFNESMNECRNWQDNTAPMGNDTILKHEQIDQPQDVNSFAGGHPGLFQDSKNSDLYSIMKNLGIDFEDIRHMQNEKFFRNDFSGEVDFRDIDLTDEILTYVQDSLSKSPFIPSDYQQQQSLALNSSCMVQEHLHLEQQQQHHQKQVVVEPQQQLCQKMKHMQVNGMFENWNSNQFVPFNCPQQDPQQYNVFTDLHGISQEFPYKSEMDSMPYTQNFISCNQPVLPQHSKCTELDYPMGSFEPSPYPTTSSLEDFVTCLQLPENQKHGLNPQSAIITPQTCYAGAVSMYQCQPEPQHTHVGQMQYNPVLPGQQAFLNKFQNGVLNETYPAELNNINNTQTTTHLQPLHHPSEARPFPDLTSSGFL
Peroxisome proliferator-activated receptor gamma (Homo sapiens), sequence (P37231 whole entry, looked up): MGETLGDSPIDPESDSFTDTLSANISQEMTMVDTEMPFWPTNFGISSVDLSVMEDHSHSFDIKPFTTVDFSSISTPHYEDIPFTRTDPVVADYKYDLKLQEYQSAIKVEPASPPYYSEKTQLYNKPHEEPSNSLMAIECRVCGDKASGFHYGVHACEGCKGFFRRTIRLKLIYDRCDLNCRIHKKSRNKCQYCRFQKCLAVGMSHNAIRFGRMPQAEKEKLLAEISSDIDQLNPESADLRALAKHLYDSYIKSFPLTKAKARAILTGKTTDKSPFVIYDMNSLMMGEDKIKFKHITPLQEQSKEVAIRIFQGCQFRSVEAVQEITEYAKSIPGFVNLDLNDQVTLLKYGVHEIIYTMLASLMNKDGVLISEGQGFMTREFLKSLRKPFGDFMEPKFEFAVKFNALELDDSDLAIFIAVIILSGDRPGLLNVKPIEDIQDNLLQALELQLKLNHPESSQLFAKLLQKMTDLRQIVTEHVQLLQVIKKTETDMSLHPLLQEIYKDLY

Take `CNC(C)(C)Cc1ccccc1`: the Potency entry in test [1], in test [2], in test [3], in test [4], in test [5] and in [6] was “inactive” throughout. For the same compound, the Potency entry in test [7], in test [8], in test [9] and in test [10] was “inactive” throughout.
On to `C#CCO`, for which the Potency entry in [1], in test [2], in test [3], in [4], in [5] and in test [6] was “inactive” each time. Besides, the Potency result in test [7], in test [8], in test [9] and in [10] was “inactive” each time.
Consider `O=C(Cl)c1ccccc1F`, for which the Potency result in test [1], in test [2], in [3], in test [4], in test [5] and in test [6] was “inactive” each time. In addition, the Potency result in [8], in [9] and in test [10] was “inactive” in each case.
In the case of `N#Cc1sc2c(=O)c3ccccc3c(=O)c=2sc1C#N`, the Potency was 4.33 µM (active) in test [1]; 1.93 µM (active) in [2]; 6.86 µM (active) in test [3]; 12.3 µM (active) in [5]; 19.5 µM (active) in test [6]; 8.63 µM (active) in test [8]. Moreover, the Potency in test [9] is 1.95 µM (active). For the same compound, the Potency result in test [4] was “inactive”.
Consider `CNN`, for which the Potency result in test [1], in test [2], in [3], in test [4], in test [5] and in test [6] was “inactive” each time. Also, the Potency result in test [8], in test [9] and in [10] was “inactive” each time.
For `C#CC1(O)CCCCC1`, the Potency result in [1], in test [2], in test [3], in test [4], in test [5] and in [6] was “inactive” in each case. Further, the Potency result in [8], in [9] and in test [10] was “inactive” in each case.
Take `O=S1(=O)OCC2C(CO1)C1(Cl)C(Cl)=C(Cl)C2(Cl)C1(Cl)Cl` (stereo not given): the Potency in test [1] was 61.1 µM (active). For the same compound, the Potency entry in [2], in test [3], in test [4], in [5] and in test [6] was “inactive” each time.
For `CCCN`, the Potency result in [1], in test [2], in [3], in [4], in test [5] and in test [6] was “inactive” each time. For the same compound, the Potency entry in [7], in [8], in test [9] and in test [10] was “inactive” in each case.
`CCNS(=O)(=O)C(F)(F)C(F)(F)C(F)(F)C(F)(F)C(F)(F)C(F)(F)C(F)(F)C(F)(F)F`: the Potency result in [1], in test [2], in [3], in test [4], in test [5] and in test [6] was “inactive” throughout. For the same compound, the Potency entry in test [9] and in test [10] was “inactive” throughout.
With `O=NN(CCO)CCO`, the Potency result in [1], in [2], in test [3], in test [4], in [5] and in test [6] was “inactive” each time. Moreover, the Potency result in test [7], in test [8] and in [10] was “inactive” each time.
With `CN/C(=N\[N+](=O)[O-])NCc1cnc(Cl)s1`, the Potency result in test [1], in [2], in [3], in test [4], in test [5] and in test [6] was “inactive” throughout. For the same compound, the Potency result in [8], in test [9] and in test [10] was “inactive” throughout.
For `N#CCCl`, the Potency result in test [1], in test [2], in test [3], in test [4], in test [5] and in test [6] was “inactive” each time. The Potency result in test [8], in test [9] and in test [10] was “inactive” in each case.
On to `S=C=Nc1ccccc1`, for which the Potency result in [1], in test [2], in test [3], in [4], in test [5] and in test [6] was “inactive” throughout. Besides, the Potency entry in test [8], in test [9] and in [10] was “inactive” throughout.
With `ClC(Cl)C(Cl)(Cl)Cl`, the Potency entry in test [1], in test [2], in test [3], in [4], in [5] and in test [6] was “inactive” each time. Moreover, the Potency result in test [7], in test [8], in test [9] and in [10] was “inactive” each time.
Take `COP(=S)(OC)Oc1ccc([N+](=O)[O-])c(C)c1`: the Potency entry in test [1], in test [3], in test [4], in [5], in test [6] and in test [8] was “inactive” each time. Also, the Potency result in [9] was “inactive”. The Potency in test [2] is 48.6 µM (active).
Consider `O=[N+]([O-])c1ccc(Cl)c(Cl)c1Cl`, for which the Potency entry in [1], in test [2], in test [3], in test [4], in test [5] and in [6] was “inactive” throughout. Further, the Potency entry in test [8], in test [9] and in test [10] was “inactive” each time.
Turning to `COc1ccc2c3c1O[C@H]1[C@H](O)CC[C@H]4[C@@H](C2)N(C)CC[C@@]341`, the Potency entry in test [1], in test [2], in [3], in test [4], in test [5] and in test [6] was “inactive” throughout. The Potency result in [8] was “inactive”.
Regarding `CCNc1nc(NC(C)C(C)C)nc(SC)n1` (stereo not given), the Potency result in test [1], in [2], in test [3], in test [4], in [5] and in test [6] was “inactive” each time. For the same compound, the Potency result in test [7], in [8], in [9] and in [10] was “inactive” in each case.
On to `CN=C=O`, for which the Potency result in test [1], in test [2], in [3], in test [6], in test [7] and in [8] was “inactive” each time. Also, the Potency result in test [9] is “inactive”.
`CCC(C)Nc1c([N+](=O)[O-])cc(C(C)(C)C)cc1[N+](=O)[O-]` (stereo not given): the Potency entry in test [1], in test [2], in test [3], in test [5], in [6] and in test [8] was “inactive” in each case. The Potency result in test [9] is “inactive”.
With `OCC(Br)CBr` (stereo not given), the Potency result in test [1], in test [2], in [3], in test [5], in test [6] and in test [8] was “inactive” throughout. Also, the Potency result in [9] and in test [10] was “inactive” each time.
As for `CC(=O)[O][Sn]([c]1ccccc1)([c]1ccccc1)[c]1ccccc1`, the Potency was 0.344 µM (active) in test [1]; 0.77 µM (active) in test [3]; 0.138 µM (active) in test [6]; 0.0344 µM (active) in test [8]; 15.5 µM (active) in test [9]. The Potency entry in test [2] is “inactive”.
`COC(=O)c1ccccc1S(=O)(=O)NC(=O)Nc1nc(C)nc(OC)n1`: the Potency entry in [1], in test [2], in [3], in test [6], in test [7] and in test [8] was “inactive” in each case. Also, the Potency result in [9] and in [10] was “inactive” throughout.
